In all, about 360,000 compounds went through this assay and about 17,000 (4.7%) were called active. Roughly 5% stayed inconclusive and do not appear here. The sample holds actives, similar compounds and a random draw of the others, so the mix is not that of the screen. Unmarked numbers belong to inactive results. Cut-off read from the data, not from the text of the source: active = activity change below about -50%; inconclusive = mostly about -30% to -49%; inactive = weaker than that.
Assay: qHTS for Inhibitors of Inflammasome Signaling: IL-1-beta AlphaLISA Primary Screen
Settings: THP-1 LPS/ATP IL-1B secretion, 16 h, at 57.5 µM, stronger effect = lower value
Procedure, shortened: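 THP-1 cells pretreated 1 hr with compounds (up to 57.5 uM final), then stimulated with LPS (250 ng/mL final) plus ATP (1.25 mM final); secreted IL-1B measured by AlphaLISA after 16 hr, decreased signal indicating inhibition.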
For COC(=O)C1=C(c2ccc(OCc3ccccc3)cc2)C[C@@H]2CC[C@H]1N2C(=O)NCc1cccc(F)c1, the activity change was -12.8%. In the case of O=C(C1CC(=O)N(C2CCCC2)C1)N1CCC2(CC1)OCCO2 (stereo not given), the activity change is reported as 13.5%. Compound O=C(CCN1CCCCC1)NCC(=O)Nc1ccc(Br)cc1C(=O)c1ccccc1 has an activity change of -10.3%. For COC(=O)[C@@H]1C(OC(=O)c2ccccc2)CC2CCC1N2C (stereo not given in full), the activity change was -10.2%. For COC(=O)C[C@H]1CC[C@H]2NC[C@@H](O)COC[C@@H]2O1, the activity change was 0%. Work on COCc1cc(OC(=O)N(C)C)nc(-c2ccc(C)c(Cl)c2)n1 yielded an activity change of -2.68%. In the case of CC(=O)OC1C2(CC3N4C(=O)C5(CO)SSC4(CC31O)C(=O)N5C)OC(C)C(C)(C)C2=O (stereo not given), the activity change is reported as -104% (active). For CCOC(=O)CNC(=O)N1Cc2cc(N3CCCCC3)ccc2-n2nncc2C1, the activity change was -5.99%. With CCOc1ccc(-c2cc(C)[n+](CCN(CC)CC)c(-c3ccc(OCC)cc3)c2)cc1 the activity change was -82.5% (active). COc1ccc(-n2nnnc2C(c2cccc3ccccc23)N2CCC(n3c(=O)[nH]c4ccccc43)CC2)cc1 (stereo not given) showed an activity change of -8.75%. CSCCC(c1nnnn1C(C)(C)C)N1CCC(n2c(=O)[nH]c3ccccc32)CC1 (stereo not given) showed an activity change of -2.99%. With O=C(c1cc(-c2ccncc2)nc2ccccc12)N1CCC2(CC1)OCCO2 the activity change was 0%. Work on C[C@@]1([C@@H](NP(=O)(c2ccccc2)c2ccccc2)c2ccccc2)C[C@H]1CCO yielded an activity change of -4.2%. Work on O=C1NCN(c2ccccc2)C12CCN(C(c1cccs1)c1nnnn1C1CCCCC1)CC2 (stereo not given) yielded an activity change of -18.5%. CC(=O)NCC1=C(c2ccc3ccccc3c2)C[C@@H]2CC[C@H]1N2Cc1ccco1 gave an activity change of -3.75%. CC(CC(C#N)(c1ccccc1)c1ccccc1)N1CCCCC1 (stereo not given) gave an activity change of -2.29%. For CCOC(=O)C1SC2(C(F)(F)C(F)F)CC1(O)c1c(c(OC)c3occc3c1OC)O2 (stereo not given), the activity change was 0%. C[N+]12CN3CN(CN(C3)C1)C2 showed an activity change of 1.54%. Work on Cc1ccc(OC(=O)N(C)C[C@@H]2OCc3cnnn3CCCC(=O)N([C@H](C)CO)C[C@@H]2C)cc1 yielded an activity change of 37.1%. For CC1=C(C(=O)Nc2ccccc2)S(=O)(=O)CCO1, the activity change was -86.7% (active). For COc1ccc(Br)cc1CNCCc1cccc(Cl)c1, the activity change was -72.2% (active). For O=C1/C(=C\c2ccc3c(c2)OCO3)N2CCC1CC2, the activity change was -14.8%. With CC1(C)Cc2c(C#N)c(N3CCNCC3)nc(-c3ccco3)c2CS1 the activity change was -50.4% (active). Compound O=C1C2CCN(CC2)C1(CO)CO has an activity change of -9.66%. In the case of COc1ccccc1NC(=O)N1C[C@@H]2C[C@@H](C1)c1cccc(=O)n1C2, the activity change is reported as 1.98%. With Cc1nc2ccccc2c(=O)n1-c1ccc(Cl)cc1Cl the activity change was -2.71%. In the case of CN(C)c1ccc(/C=C2\CC3C4CC=C5CC(O)CCC5(C)C4CCC3(C)C2=O)cc1 (stereo not given), the activity change is reported as 0.523%. With C[C@H]1CN([C@@H](C)CO)C(=O)CCCn2nncc2CO[C@H]1CN(C)C(=O)Oc1cccc2ccccc12 the activity change was 24.1%. In the case of C[N+]1(C)CCOC(O)(c2ccc(-c3ccc(C4(O)C[N+](C)(C)CCO4)cc3)cc2)C1 (stereo not given), the activity change is reported as 7.41%. CCOc1ccc(C2SCC(=O)Nc3c2c(C)nn3C2CCOC(C)(C)C2)cc1 (stereo not given) showed an activity change of 13.7%. Compound COC(=O)C1=C(c2ccc(F)cc2OCc2ccccc2)C[C@@H]2CC[C@H]1N2C(=O)NCc1ccc(OC)c(OC)c1 has an activity change of -5.32%. Compound COc1ccc(CNCCc2ccc3c(c2)OCO3)c(OC)c1OC has an activity change of -11.8%. C[C@]12CCCCC1=CC(=O)C1C2CC[C@@]2(C)C1C[C@@H](F)[C@@H]2O (stereo not given in full) gave an activity change of 0.0265%. With CCOC(=O)C1(c2ccccc2)CCN(CC(O)c2ccc(NC(C)=O)cc2)CC1 (stereo not given) the activity change was -10.2%. In the case of CN1CCC(OC(=O)c2cccc(F)c2)CC1, the activity change is reported as -22%. Work on O=c1c2ccccc2[nH]c(=S)n1-c1cccc(Cl)c1 yielded an activity change of 25.2%. In the case of CNC(=O)N(C)c1nnc(C(C)(C)C)s1, the activity change is reported as 17.7%. O=C(NC1CCCCC1)N1Cc2cc(N3CCCCC3)ccc2-n2nncc2C1 showed an activity change of -7.47%. With Cn1c(C(=O)N2CCC(C(=O)N3CCC4(CC3)OCCO4)CC2)cc2sccc21 the activity change was -11.3%. In the case of COC(=O)C1=C(c2ccc(F)cc2OCc2ccccc2)C[C@@H]2CC[C@H]1N2C(=O)NCc1ccc(C(C)(C)C)cc1, the activity change is reported as -29.4%. Compound CC(C)c1ccc(OCC(=O)N2CCN(C)CC2)c(Br)c1 has an activity change of 9.25%. In the case of COC1C(O)C(C)OC(OC2CCC3(C=O)C(CCC4C3CCC3(C)C(C5=CC(=O)OC5)CCC43O)C2)C1O (stereo not given), the activity change is reported as -68% (active). Work on S=C(NCCc1ccccc1)N1Cc2cc(N3CCOCC3)ccc2-n2nncc2C1 yielded an activity change of -27%. Work on COc1ccc2c(c1)NP(=S)(c1ccccc1)N2 (stereo not given) yielded an activity change of -12.5%. Compound O=c1c2ccccc2nc(-c2ccccc2)n1-c1ccccn1 has an activity change of 17.2%. In the case of Cc1cccc(N2C(=O)NC(=O)/C(=C\c3cnn(-c4ccccc4)c3)C2=O)c1, the activity change is reported as -60% (active). COc1ccc(NC(=O)N2Cc3ccccc3-n3nncc3C2)cc1 gave an activity change of -5.29%. With O=C(CN1CCCCC1)Nc1ccc(Br)cc1C(=O)c1ccccc1Cl the activity change was -8.15%. In the case of COc1cccc(C(c2nnnn2-c2ccc3c(c2)OCCO3)N2CCC3(CC2)C(=O)NCN3c2ccccc2)c1OC (stereo not given), the activity change is reported as -6.07%. Work on COc1cccc(N2C(=O)NC(=O)/C(=C\c3ccc([N+](=O)[O-])s3)C2=O)c1 yielded an activity change of -0.584%. CC=C(C)C(=O)OC1CCN2CC=C(COC(=O)C(O)(C(C)OC)C(C)(C)O)C12 (stereo not given) showed an activity change of 12.9%. Work on C[C@]12CCC3C(CC[C@H]4[C@H](O)[C@H](O)CC[C@]34C)C1CCC2=O (stereo not given in full) yielded an activity change of 8.07%. Work on C[C@]12CCC3C(CC[C@H]4C[C@@H](O)CC[C@]34C)C1C[C@@H](O)[C@H]2O (stereo not given in full) yielded an activity change of 24.7%. In the case of O=C(CCC(=O)N1C[C@H]2C[C@@H](C1)c1cccc(=O)n1C2)NCc1ccccc1C(F)(F)F, the activity change is reported as -1.41%. In the case of ClC(Cl)(Cl)c1ccccc1, the activity change is reported as -9.44%. With Cc1ccnc(-n2c(C)cc(/C=C3\C(=O)NC(=S)N(C)C3=O)c2C)c1 the activity change was -79.4% (active). For Cc1cc(-c2ccc(N)c(C)c2)ccc1N, the activity change was -12.1%. In the case of COC(=O)C1=C(c2ccccc2)C[C@@H]2CC[C@H]1N2C(=O)N1CCCCC1, the activity change is reported as -19.1%. In the case of COc1cc(-n2c(=S)[nH]c3ccc(C)cc3c2=O)c(Cl)cc1Cl, the activity change is reported as 71.7%. Work on CC(=O)NC(=O)NC(C)Cc1ccccc1 (stereo not given) yielded an activity change of 11.5%. c1ccc(C(CN2CCCCC2)c2ccccc2)cc1 gave an activity change of -8.96%. Compound C=C(C)C1(CCCC)C(=O)NC(=S)NC1=O has an activity change of 11.5%. With C[C@]12CC[C@H](O)C[C@H]1CC[C@@H]1C2CC[C@]2(C)[C@@H](C3=CC(=O)OC3)[C@@H](O)C[C@]12O (stereo not given in full) the activity change was -21.6%. In the case of CC12CCC3C(CCC4CC(=O)CCC43C)C1CC(=NO)C2=O (stereo not given), the activity change is reported as -101% (active). Compound O=P(OC1=CCCCC1)(c1ccccc1)c1ccccc1 has an activity change of -4.62%. With CCOC(=O)[C@]12Cc3cc(OC)ccc3[C@H]1N(C(C)C)C(=O)c1ccccc12 the activity change was -125% (active). In the case of O=C(COC(=O)c1ccccc1)Nc1ccc(Cl)cc1C(=O)c1ccccc1, the activity change is reported as 15.9%. With C[C@]12CCC3C(CC[C@H]4[C@H](O)[C@H](O)CC[C@]34C)C1CC[C@@H]2O (stereo not given in full) the activity change was 38.5%. In the case of CC(c1ccccc1)(c1ccccc1)c1ccncc1, the activity change is reported as -63.6% (active). Work on CNP1(NC)=Nc2nn(-c3ccccc3)c(N)c2C(c2ccccc2)=N1 yielded an activity change of -24.6%. In the case of Clc1cccc(Cl)c1Cl, the activity change is reported as -12.8%. In the case of CCn1cc(CN2CCCC(C(=O)c3cccc(C(F)(F)F)c3)C2)cn1 (stereo not given), the activity change is reported as 10.1%. CC1C2Cn3c(nc4ccccc43)C1N(C)O2 (stereo not given) gave an activity change of 32.4%. With CC(C)CN1Cc2cc(N3CCCCC3)ccc2-n2nncc2C1 the activity change was -4.66%. In the case of O=c1c2ccccc2nc(/C=C/c2ccc(F)cc2)n1-c1ccccc1O, the activity change is reported as -94.1% (active).

From PubChem BioAssay AID743279 (National Center for Advancing Translational Sciences (NCATS), 2014)
% is set by controls: 0 for no effect and ±100 for the full control effect.
